Results taken from PubChem BioAssay (Tox21).
Unmarked numbers belong to inactive results. Unless noted, the call rests on the fitted dose curve. Results filed as inconclusive are left out.

Target: KiSS-1 receptor (Homo sapiens) (UniProt Q969F8)
Test: Human kisspeptin (KISS1R) small molecule agonists, calcium flux assay in KISS1R-HEK293 cells (AID 1920064; active means well fitted activation curve with a large enough effect in the repeat runs)
Conditions: KISS1R-HEK293, calcium flux fluorescence, agonist; series mostly up to 76.8 µM; activation: at the top concentration
Method in brief: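 HEK293 cells stably expressing human KISS1R were plated 18 h at 37 °C, loaded with calcium dye for 1 h at 37 °C, then given compound by pin tool. Fluorescence (Ex/Em 480/540) was read kinetically for 3 min.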
On the % scale 0 is the no-effect control and ±100 the full control effect.

Sequence of KiSS-1 receptor (Homo sapiens) (Q969F8 whole entry, looked up): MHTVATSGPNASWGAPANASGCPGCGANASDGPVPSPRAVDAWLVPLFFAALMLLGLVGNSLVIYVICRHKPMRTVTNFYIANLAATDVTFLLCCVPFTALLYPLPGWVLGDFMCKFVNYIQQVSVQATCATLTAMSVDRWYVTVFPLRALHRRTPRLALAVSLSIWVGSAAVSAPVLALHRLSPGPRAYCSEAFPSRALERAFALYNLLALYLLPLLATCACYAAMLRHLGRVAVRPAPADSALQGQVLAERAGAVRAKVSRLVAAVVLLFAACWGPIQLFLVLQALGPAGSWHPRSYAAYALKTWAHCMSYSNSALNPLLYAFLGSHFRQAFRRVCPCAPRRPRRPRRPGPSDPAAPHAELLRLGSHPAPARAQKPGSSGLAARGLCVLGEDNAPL

| Compound | activation |
| --- | --- |
| CCCCCCCCCCC=O | -0.902% |
| CC(C)(C)CC(C)(C)N | -0.969% |
| C=CCCCCCCCCOC(C)=O | -0.384% |
| C[C@H](NC(CCc1ccccc1)C(=O)O)C(=O)N1CCC[C@H]1C(=O)O (stereo partly specified) | -1.17% [at 35.3 µM] |
| CC(N=C(NC#N)Nc1ccncc1)C(C)(C)C (stereo unspecified) | 3.63% [at 35.3 µM] |
| OCCC1CCCCN1 (stereo unspecified) | -0.638% |
| C[C@]12CCC(=O)C=C1CC[C@H]1[C@@H]3CC[C@](O)(C(=O)CO)[C@@]3(C)C[C@H](O)[C@@]12F | 2.62% [at 35.3 µM] |
| CCC(C)(CCC(C)C)C(=O)O (stereo unspecified) | 2.84% |
| COP(=O)(O)OP(=O)(O)OC | 6.43% |
| CCCC(=O)OC/C=C(\C)CCC=C(C)C | -1.55% |
| NNC(=O)CP(=O)(c1ccccc1)c1ccccc1 | 0.0607% [at 35.3 µM] |

Test system: not listed separately
Test: G protein-coupled receptor (GPCR) small molecule agonists, calcium flux assay: HEK293 wild type cell line counter screen (AID 1920065)
Conditions: HEK293 WT calcium flux, fluorescence, agonist mode; series mostly up to 57.6 µM; activation: at the top concentration
Method in brief: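 Cells were plated and cultured 18 h at 37 C/5% CO2, then loaded with calcium dye for 1 h at 37 C. Compounds in DMSO were pin-transferred in agonist mode, and fluorescence (Ex/Em 480/540) was read kinetically for 3 min at 1 s intervals.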

| Compound | activation |
| --- | --- |
| CCCOC(=O)CC | 0.439% |
| C=CC(=O)N1CCOCC1 | 0.221% |
| C=CCOCC(O)CS(=O)(=O)O (stereo unspecified) | -0.0504% |
| CCCCNCC | -0.0744% |
| CCCC1CCC(=O)CC1 | 0.85% |
| CCC(C)COC(C)=O (stereo unspecified) | -0.874% |
| CCCNC(C)(C)COC(=O)c1ccccc1 | -0.485% [at 26.5 µM] |
| Cc1ccc(C#N)cc1 | 0.267% |
| Cc1nnc(SCC2=C(C(=O)O)N3C(=O)[C@@H](NC(=O)Cn4cnnn4)[C@H]3SC2)s1 | 0.0969% [at 26.5 µM] |
| CCN(CC)CCNC(C(=O)OCCC(C)C)c1ccccc1 (stereo unspecified) | -1.07% [at 26.5 µM] |
| CCOC(=O)CC(C)C | 1.04% |
| CCCCCCCCCCCCC1CO1 (stereo unspecified) | -0.0344% |
| O=C(O)/C=C(\CC(=O)O)C(=O)O | -0.81% [at 26.5 µM] |
| CCCCCCCCS(=O)(=O)O | -0.0879% |
| CC(C)CCCCCOC(=O)CCCCC(=O)OCCCCCC(C)C | -0.14% |
| CCOc1ccc(NC(N)=O)cc1 | 0.264% |
| CC1(C)CC(O)CC(C)(C)N1[O] | 0.2% |
| CC(C)COC(=O)CCCCC(=O)OCC(C)C | -2.13% |
| O=C1NCC2(CCN(CCc3ccccc3)CC2)O1 | 0.278% [at 26.5 µM] |
| C=C(C)C(=O)OCC | -0.113% |

| Compound | activation |
| --- | --- |
| CC(CO)(CO)[N+](=O)[O-] | -0.61% |
| C=CCCCCCCCCCCCCCC | 0.0173% [at 11.8 µM] |
| OC(C#CCN1CCCC1)(c1ccccc1)c1ccccc1 | 0.779% [at 26.5 µM] |
| C=C(C)[C@@H]1CC=C(C)C(=O)C1 | 0.557% |
| CCC(C)N (stereo unspecified) | -0.0474% |
| COC(C)=O | 1.43% |
| CCCCN1C[C@H](O)[C@@H](O)[C@H](O)[C@H]1CO | 0.175% [at 26.5 µM] |
| CC(=O)OCC(=O)NCCCOc1cccc(CN2CCCCC2)c1 | 1.33% [at 26.5 µM] |
| OC1CCCCC1c1ccccc1 (stereo unspecified) | -0.254% |
| CCCCCCCCCCC=O | -0.124% |
| CC(C)(C)CC(C)(C)N | 0.346% |
| C=CCCCCCCCCOC(C)=O | -0.0407% |
| C[C@H](NC(CCc1ccccc1)C(=O)O)C(=O)N1CCC[C@H]1C(=O)O (stereo partly specified) | 0.24% [at 26.5 µM] |
| CC(N=C(NC#N)Nc1ccncc1)C(C)(C)C (stereo unspecified) | 0.253% [at 26.5 µM] |
| OCCC1CCCCN1 (stereo unspecified) | -1.55% |
| C[C@]12CCC(=O)C=C1CC[C@H]1[C@@H]3CC[C@](O)(C(=O)CO)[C@@]3(C)C[C@H](O)[C@@]12F | 2.77% [at 26.5 µM] |
| CCC(C)(CCC(C)C)C(=O)O (stereo unspecified) | 0.461% |
| COP(=O)(O)OP(=O)(O)OC | -0.072% |
| CCCC(=O)OC/C=C(\C)CCC=C(C)C | 0.495% |
| NNC(=O)CP(=O)(c1ccccc1)c1ccccc1 | 0.0575% [at 26.5 µM] |

Test system: not listed separately
Test: p53 small molecule agonists, cell-based qHTS assay with human liver microsomes: qHTS cell viability counter screen (AID 1963579); further: nearly all actives have a fitted effect of over 45% in size
Conditions: p53RE-bla HCT-116 viability, ATP luminescence, 16 h, HLM; series mostly up to 66 µM; activity change, negative = cytotoxicity: at the top concentration
Method in brief: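 Seed p53RE-bla cells at 4,000 per well; incubate 5 h at 37 C; add compound, human liver microsomes and NADPH; incubate 16 h at 37 C; add CellTiter-Glo; after 30 min at room temperature, read luminescence.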

| Compound | activity change, negative = cytotoxicity |
| --- | --- |
| CCCOC(=O)CC | -13.8% |
| C=CC(=O)N1CCOCC1 | 3.26% |
| C=CCOCC(O)CS(=O)(=O)O (stereo unspecified) | 2.85% |
| CCCCNCC | -4.25% |
| CCCC1CCC(=O)CC1 | 8.7% |
| CCC(C)COC(C)=O (stereo unspecified) | 1.81% |
| CCCNC(C)(C)COC(=O)c1ccccc1 | 0.0693% [at 30.3 µM] |
| Cc1ccc(C#N)cc1 | 1.46% |
| Cc1nnc(SCC2=C(C(=O)O)N3C(=O)[C@@H](NC(=O)Cn4cnnn4)[C@H]3SC2)s1 | 7.46% [at 30.3 µM] |
| CCN(CC)CCNC(C(=O)OCCC(C)C)c1ccccc1 (stereo unspecified) | 1.23% [at 30.3 µM] |
| CCOC(=O)CC(C)C | 21.7% |
| CCCCCCCCCCCCC1CO1 (stereo unspecified) | -2.86% |
| O=C(O)/C=C(\CC(=O)O)C(=O)O | 6.54% [at 30.3 µM] |
| CCCCCCCCS(=O)(=O)O | 2.97% |
| CC(C)CCCCCOC(=O)CCCCC(=O)OCCCCCC(C)C | -5.94% |
| CCOc1ccc(NC(N)=O)cc1 | 1.64% |
| CC1(C)CC(O)CC(C)(C)N1[O] | 0.159% |
| CC(C)COC(=O)CCCCC(=O)OCC(C)C | -6.47% |
| O=C1NCC2(CCN(CCc3ccccc3)CC2)O1 | 29.5% [at 30.3 µM] |
| C=C(C)C(=O)OCC | 5.05% |

| Compound | activity change, negative = cytotoxicity |
| --- | --- |
| CC(CO)(CO)[N+](=O)[O-] | -2.69% |
| C=CCCCCCCCCCCCCCC | 3.4% [at 13.5 µM] |
| OC(C#CCN1CCCC1)(c1ccccc1)c1ccccc1 | 0.13% [at 30.3 µM] |
| C=C(C)[C@@H]1CC=C(C)C(=O)C1 | -0.291% |
| CCC(C)N (stereo unspecified) | 0.0234% |
| COC(C)=O | 7.26% |
| CCCCN1C[C@H](O)[C@@H](O)[C@H](O)[C@H]1CO | -0.834% [at 30.3 µM] |
| CC(=O)OCC(=O)NCCCOc1cccc(CN2CCCCC2)c1 | 29.3% [at 30.3 µM] |
| OC1CCCCC1c1ccccc1 (stereo unspecified) | 8.15% |
| CCCCCCCCCCC=O | 3.33% |
| CC(C)(C)CC(C)(C)N | 0.938% |
| C=CCCCCCCCCOC(C)=O | -1.9% |
| C[C@H](NC(CCc1ccccc1)C(=O)O)C(=O)N1CCC[C@H]1C(=O)O (stereo partly specified) | 0.4% [at 30.3 µM] |
| CC(N=C(NC#N)Nc1ccncc1)C(C)(C)C (stereo unspecified) | -10.6% [at 30.3 µM] |
| OCCC1CCCCN1 (stereo unspecified) | 0.585% |
| C[C@]12CCC(=O)C=C1CC[C@H]1[C@@H]3CC[C@](O)(C(=O)CO)[C@@]3(C)C[C@H](O)[C@@]12F | -0.728% [at 30.3 µM] |
| CCC(C)(CCC(C)C)C(=O)O (stereo unspecified) | -8.03% |
| COP(=O)(O)OP(=O)(O)OC | -2.89% |
| CCCC(=O)OC/C=C(\C)CCC=C(C)C | 4.29% |
| NNC(=O)CP(=O)(c1ccccc1)c1ccccc1 | -15.6% [at 30.3 µM] |
